In the supplement of paper PMC10849652:
Of roughly 7,900 targets only a part is listed; those with a hit were picked by preference. About 0.6% of all pairs of compound and target were hits.

Assays:
Assay in all cases: log2 fold change, soluble protein after heating vs DMSO (PISA); higher = thermal stabilisation; K562 cells, 10 uM, 30 min; active = over 0.2 and 3.5 SD of the protein, either way, in both replicates (recomputed)
[1] = compound: C1=CC=C(C=C1)[C@H](COC2=CC3=C(C=C2)NC(=O)N3)NC(=O)C4=CC=CN(C4=O)CC5=CC(=C(C=C5)F)F
Method in brief: (§1)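 Thermal stability values are relative to control samples and come from duplicates. They are expressed as log2 fold changes. For measurement, K562 cells (2×10^6 cells/mL) received 10 μM compound for 30 min, and aliquots were heated for 3 min over 48°C-58°C, pooled, and extracted at 4°C in PBS with 0.5% NP-40. Soluble protein, the supernatant after 21,000xg for 90 min, was quantified by TMTpro 16plex LC-MS/MS with equalised channel sums.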

[2] = compound: CC1=C(SC2=C1C(=N[C@H](C3=NN=C(N32)C)CC(=O)N)C4=CC=C(C=C4)Cl)C
Method in brief: as §1

[3] = compound: CC1=C2C(=CC=C1)N=C(N(C2=O)C3=CC=CC=C3C)CN4C=NC5=C(N=CN=C54)N
Method in brief: as §1

[4] = compound: Cc1sc2c(c1C)C(c1ccc(Cl)cc1)=N[C@@H](CC(=O)OC(C)(C)C)c1nnc(C)n1-2
Method in brief: as §1

[5] = compound: c1ccc([C@@H]2C[C@H]2NC2CCNCC2)cc1
Method in brief: as §1

Measured: log2 fold change

PPIL1 (UniProt Q9Y3C6)
inactive: [1] -0.046 | [2] 0.012 | [3] 0.021 | [4] 0.032 | [5] -0.052

PLA2G15 (UniProt Q8NCC3)
inactive: [1] 0.02 | [2] -0.01 | [3] -0.034 | [4] -0.001 | [5] 0

PIGT (UniProt Q969N2)
UniProt Q969N2, sequence (Q969N2 whole entry, looked up): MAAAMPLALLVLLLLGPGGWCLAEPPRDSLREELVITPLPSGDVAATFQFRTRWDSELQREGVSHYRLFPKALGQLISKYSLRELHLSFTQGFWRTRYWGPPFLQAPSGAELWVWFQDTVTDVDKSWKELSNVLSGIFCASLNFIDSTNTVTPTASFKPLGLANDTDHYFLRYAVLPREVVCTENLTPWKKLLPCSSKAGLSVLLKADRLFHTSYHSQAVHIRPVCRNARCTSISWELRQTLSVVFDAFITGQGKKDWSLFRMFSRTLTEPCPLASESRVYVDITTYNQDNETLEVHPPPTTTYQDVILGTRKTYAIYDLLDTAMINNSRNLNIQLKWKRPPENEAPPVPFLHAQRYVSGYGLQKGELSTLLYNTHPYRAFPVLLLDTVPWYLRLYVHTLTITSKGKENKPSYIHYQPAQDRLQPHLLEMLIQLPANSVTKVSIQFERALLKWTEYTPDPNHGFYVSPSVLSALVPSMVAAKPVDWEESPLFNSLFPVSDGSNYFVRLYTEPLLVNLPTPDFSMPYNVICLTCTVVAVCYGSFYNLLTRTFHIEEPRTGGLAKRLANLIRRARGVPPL
active: [4] 0.276
inactive: [1] 0.022 | [2] 0.142 | [3] -0.013 | [5] -0.021

PRMT8 (UniProt Q9NR22)
inactive: [1] -0.002 | [2] 0.133 | [3] 0.046 | [4] -0.028 | [5] -0.015

PNPLA2 (UniProt Q96AD5)
UniProt Q96AD5, sequence (Q96AD5 whole entry, looked up): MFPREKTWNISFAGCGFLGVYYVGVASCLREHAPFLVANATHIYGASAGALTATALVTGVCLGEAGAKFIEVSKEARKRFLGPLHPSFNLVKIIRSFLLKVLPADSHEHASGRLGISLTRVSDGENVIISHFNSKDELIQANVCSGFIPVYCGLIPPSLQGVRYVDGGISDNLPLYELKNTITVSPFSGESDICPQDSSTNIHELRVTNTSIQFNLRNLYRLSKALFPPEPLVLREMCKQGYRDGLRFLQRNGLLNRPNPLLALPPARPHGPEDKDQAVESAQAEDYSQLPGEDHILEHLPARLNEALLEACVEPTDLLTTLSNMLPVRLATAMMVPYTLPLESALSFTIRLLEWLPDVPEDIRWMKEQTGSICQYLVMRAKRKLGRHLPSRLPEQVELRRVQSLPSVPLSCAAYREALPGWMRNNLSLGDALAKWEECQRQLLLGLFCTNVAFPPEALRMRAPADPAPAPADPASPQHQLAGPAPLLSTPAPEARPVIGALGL
inactive: [1] 0.06 | [2] 0.014 | [3] 0.037 | [4] 0.068 | [5] -0.046

PIP4K2A (UniProt P48426)
UniProt P48426, sequence (P48426 whole entry, looked up): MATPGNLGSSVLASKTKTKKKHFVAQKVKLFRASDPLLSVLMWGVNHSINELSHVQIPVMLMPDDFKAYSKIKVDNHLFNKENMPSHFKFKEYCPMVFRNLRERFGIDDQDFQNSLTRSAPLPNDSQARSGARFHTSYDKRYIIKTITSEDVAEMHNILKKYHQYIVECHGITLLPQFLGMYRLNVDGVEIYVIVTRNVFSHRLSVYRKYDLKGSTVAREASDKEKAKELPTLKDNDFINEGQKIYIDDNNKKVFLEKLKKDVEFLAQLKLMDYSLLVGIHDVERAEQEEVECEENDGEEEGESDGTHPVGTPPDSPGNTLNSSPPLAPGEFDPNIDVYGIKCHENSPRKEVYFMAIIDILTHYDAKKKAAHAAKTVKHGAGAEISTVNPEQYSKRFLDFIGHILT
inactive: [1] -0.091 | [2] 0.032 | [3] 0.049 | [4] 0.033 | [5] -0.024

PFDN1 (UniProt O60925)
inactive: [1] -0.102 | [2] 0.155 | [3] 0.061 | [4] -0.171 | [5] -0.061

PTGES3 (UniProt Q15185)
inactive: [1] -0.009 | [2] 0.016 | [3] 0.067 | [4] -0.046 | [5] -0.063

PIP4K2C (UniProt Q8TBX8)
inactive: [1] -0.148 | [2] 0.034 | [3] 0.05 | [4] -0.029 | [5] -0.042

POTEI (UniProt P0CG38)
inactive: [1] 0.025 | [2] 0.012 | [3] -0.059 | [4] -0.03 | [5] -0.002

PTPMT1 (UniProt Q8WUK0)
inactive: [1] -0.019 | [2] 0.086 | [3] 0.029 | [4] 0.066 | [5] 0.01

PDS5A (UniProt Q29RF7)
inactive: [1] -0.34 | [2] 0.066 | [3] 0.096 | [4] 0.038 | [5] -0.105

PARN (UniProt O95453)
inactive: [1] -0.018 | [2] 0.059 | [3] 0.071 | [4] -0.028 | [5] 0.025

PTTG1 (UniProt O95997)
UniProt O95997, sequence (O95997 whole entry, looked up): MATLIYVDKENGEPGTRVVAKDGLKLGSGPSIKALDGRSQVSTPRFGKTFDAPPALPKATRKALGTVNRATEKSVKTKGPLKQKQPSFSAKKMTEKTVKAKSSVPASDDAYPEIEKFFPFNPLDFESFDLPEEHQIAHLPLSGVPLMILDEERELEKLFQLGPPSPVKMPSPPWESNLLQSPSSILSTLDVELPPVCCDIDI
inactive: [1] -0.005 | [2] 0.003 | [3] 0.014 | [4] 0.004 | [5] 0.011

PRKCB isoform 2 (UniProt P05771)
inactive: [1] -0.034 | [2] 0.028 | [3] 0.053 | [4] 0.027 | [5] -0.008

POP1 (UniProt Q99575)
inactive: [1] 0.003 | [2] -0.028 | [3] 0.029 | [4] 0.017 | [5] -0.01

PML (UniProt P29590)
inactive: [1] -0.008 | [2] -0.054 | [3] 0.002 | [4] -0.005 | [5] 0.001

PSMD5 (UniProt Q16401)
UniProt Q16401, sequence (Q16401 whole entry, looked up): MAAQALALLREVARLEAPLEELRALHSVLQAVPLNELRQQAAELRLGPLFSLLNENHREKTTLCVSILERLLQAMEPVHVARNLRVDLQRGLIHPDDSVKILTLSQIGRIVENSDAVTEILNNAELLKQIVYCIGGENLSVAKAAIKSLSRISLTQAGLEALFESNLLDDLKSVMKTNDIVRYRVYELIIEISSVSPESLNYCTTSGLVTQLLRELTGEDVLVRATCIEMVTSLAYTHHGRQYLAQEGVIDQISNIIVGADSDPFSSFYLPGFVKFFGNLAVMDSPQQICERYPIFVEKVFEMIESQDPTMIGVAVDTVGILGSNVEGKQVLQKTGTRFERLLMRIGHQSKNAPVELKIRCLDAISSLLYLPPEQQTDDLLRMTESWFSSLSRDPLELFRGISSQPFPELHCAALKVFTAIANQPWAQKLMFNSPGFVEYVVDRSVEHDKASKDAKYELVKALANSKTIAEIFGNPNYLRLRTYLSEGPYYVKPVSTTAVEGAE
inactive: [1] 0 | [2] 0.028 | [3] 0.006 | [4] -0.006 | [5] -0.001

PPT2 isoform 3 (UniProt Q9UMR5)
inactive: [1] 0.015 | [2] -0.062 | [3] -0.011 | [4] -0.053 | [5] 0.03

PTGR2 (UniProt Q8N8N7)
inactive: [1] 0.004 | [2] 0.055 | [4] -0.043 | [5] -0.091
active: [3] 0.581

PLBD1 (UniProt Q6P4A8)
UniProt Q6P4A8, sequence (Q6P4A8 whole entry, looked up): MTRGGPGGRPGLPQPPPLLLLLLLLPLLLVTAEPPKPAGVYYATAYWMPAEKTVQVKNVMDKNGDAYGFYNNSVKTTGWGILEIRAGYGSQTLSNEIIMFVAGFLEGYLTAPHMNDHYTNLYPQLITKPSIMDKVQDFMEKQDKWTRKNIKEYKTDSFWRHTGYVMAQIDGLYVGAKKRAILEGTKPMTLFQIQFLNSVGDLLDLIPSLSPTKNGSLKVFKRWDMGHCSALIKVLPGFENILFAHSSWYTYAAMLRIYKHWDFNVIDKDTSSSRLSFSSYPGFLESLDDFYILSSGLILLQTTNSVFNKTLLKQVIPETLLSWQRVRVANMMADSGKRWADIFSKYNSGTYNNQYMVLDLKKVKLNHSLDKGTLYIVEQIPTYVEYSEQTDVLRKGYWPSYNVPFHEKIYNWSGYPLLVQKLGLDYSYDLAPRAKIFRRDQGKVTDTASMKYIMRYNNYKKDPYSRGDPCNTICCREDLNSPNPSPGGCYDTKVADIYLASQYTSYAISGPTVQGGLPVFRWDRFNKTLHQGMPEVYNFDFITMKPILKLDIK
inactive: [1] 0.005 | [2] -0.011 | [3] -0.018 | [4] -0.006 | [5] 0.013

PSMC1 (UniProt P62191)
inactive: [1] 0.047 | [2] -0.09 | [3] -0.002 | [4] 0 | [5] 0

PYGB (UniProt P11216)
inactive: [1] 0.024 | [2] 0.037 | [3] 0.003 | [4] 0.015 | [5] -0.003

PSMD9 (UniProt O00233)
inactive: [1] 0.014 | [2] 0.017 | [3] -0.004 | [4] 0.007 | [5] 0.016

PDCD6 (UniProt O75340)
inactive: [1] -0.024 | [2] 0.057 | [3] 0.107 | [4] -0.052 | [5] 0.003

PPIL4 (UniProt Q8WUA2)
inactive: [1] 0.012 | [2] -0.022 | [3] 0.036 | [4] 0.039 | [5] 0.016

PIGH (UniProt Q14442)
inactive: [1] 0.044 | [2] 0.064 | [3] 0.144 | [4] -0.046 | [5] -0.024

PLSCR1 (UniProt O15162)
inactive: [1] 0.017 | [2] 0.036 | [3] -0.016 | [4] -0.051 | [5] 0.055

PIK3CB (UniProt P42338)
UniProt P42338, sequence (P42338 whole entry, looked up): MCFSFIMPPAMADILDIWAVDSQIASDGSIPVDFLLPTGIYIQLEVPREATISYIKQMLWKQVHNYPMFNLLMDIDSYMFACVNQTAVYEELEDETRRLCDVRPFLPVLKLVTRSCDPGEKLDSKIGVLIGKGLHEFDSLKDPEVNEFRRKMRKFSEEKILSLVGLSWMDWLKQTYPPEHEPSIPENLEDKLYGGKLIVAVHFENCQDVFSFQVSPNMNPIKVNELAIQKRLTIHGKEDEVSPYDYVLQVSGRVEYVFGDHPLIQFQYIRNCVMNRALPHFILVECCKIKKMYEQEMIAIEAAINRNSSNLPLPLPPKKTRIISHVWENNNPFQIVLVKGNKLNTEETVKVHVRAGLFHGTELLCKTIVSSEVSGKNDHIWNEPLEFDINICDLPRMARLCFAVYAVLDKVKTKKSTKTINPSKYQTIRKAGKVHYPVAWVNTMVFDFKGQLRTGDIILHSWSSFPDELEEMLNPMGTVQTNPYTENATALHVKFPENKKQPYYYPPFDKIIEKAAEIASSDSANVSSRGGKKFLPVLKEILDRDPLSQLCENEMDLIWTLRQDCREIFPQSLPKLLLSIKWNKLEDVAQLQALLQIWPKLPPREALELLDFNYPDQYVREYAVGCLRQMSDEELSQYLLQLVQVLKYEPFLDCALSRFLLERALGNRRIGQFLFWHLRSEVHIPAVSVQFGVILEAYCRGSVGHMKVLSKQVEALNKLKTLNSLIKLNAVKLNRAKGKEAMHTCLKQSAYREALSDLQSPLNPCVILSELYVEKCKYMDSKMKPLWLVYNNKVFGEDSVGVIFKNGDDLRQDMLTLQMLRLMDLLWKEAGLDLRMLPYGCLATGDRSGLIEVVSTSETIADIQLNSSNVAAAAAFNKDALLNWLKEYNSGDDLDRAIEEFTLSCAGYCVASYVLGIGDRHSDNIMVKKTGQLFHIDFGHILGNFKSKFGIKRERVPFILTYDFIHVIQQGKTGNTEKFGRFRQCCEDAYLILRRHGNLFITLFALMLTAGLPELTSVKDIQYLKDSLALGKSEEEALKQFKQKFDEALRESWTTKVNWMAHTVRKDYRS
inactive: [1] -0.068 | [2] 0.014 | [4] -0.01 | [5] 0.005
active: [3] 0.213

PTDSS1 (UniProt P48651)
inactive: [1] -0.027 | [2] -0.072 | [3] -0.115 | [4] 0.042 | [5] 0.017

POLD3 (UniProt Q15054)
inactive: [1] -0.027 | [2] 0.14 | [3] 0.104 | [4] -0.037 | [5] -0.009

PUF60 (UniProt Q9UHX1)
inactive: [1] 0.031 | [2] 0.033 | [3] 0.081 | [4] -0.036 | [5] 0.007

PPP2R5A (UniProt Q15172)
inactive: [1] -0.036 | [2] 0.07 | [3] -0.006 | [4] -0.08 | [5] -0.08

PI4K2A (UniProt Q9BTU6)
inactive: [1] 0.015 | [2] 0.043 | [3] 0.064 | [4] -0.004 | [5] 0.013

PTTG1IP (UniProt P53801)
inactive: [1] 0.149 | [2] -0.055 | [3] -0.134 | [4] 0.04 | [5] 0.084

PRKAR2B (UniProt P31323)
inactive: [1] -0.065 | [2] -0.012 | [3] -0.06 | [4] -0.024 | [5] 0.007

PARP1 (UniProt P09874)
inactive: [1] -0.098 | [2] 0.027 | [3] 0.182 | [4] -0.069 | [5] -0.101

QKI (UniProt Q96PU8)
inactive: [1] -0.016 | [2] 0.039 | [3] 0.105 | [4] -0.082 | [5] 0.01

PCID2 (UniProt Q5JVF3)
inactive: [1] -0.18 | [2] 0.057 | [3] 0.159 | [4] 0.033 | [5] -0.071

PRIM1 (UniProt P49642)
inactive: [1] -0.149 | [2] -0.033 | [3] 0.053 | [4] 0.033 | [5] 0.01

PC (UniProt P11498)
inactive: [1] -0.012 | [2] 0.031 | [3] 0.111 | [4] 0.025 | [5] -0.021

POLR3K (UniProt Q9Y2Y1)
inactive: [1] -0.009 | [2] -0.008 | [3] -0.029 | [4] 0.021 | [5] 0.056

PTGFRN (UniProt Q9P2B2)
inactive: [1] -0.014 | [2] 0.036 | [3] 0.043 | [4] 0.04 | [5] -0.006

PCYT1B (UniProt Q9Y5K3)
inactive: [1] -0.063 | [2] -0.003 | [3] 0.022 | [4] 0.042 | [5] 0.034

PXK (UniProt Q7Z7A4)
inactive: [1] -0.015 | [2] 0.04 | [3] 0.098 | [4] 0.011 | [5] -0.045

PISD (UniProt Q9UG56)
inactive: [1] 0.002 | [2] -0.024 | [3] 0.079 | [4] -0.011 | [5] 0.043

PCBP2 isoform 3 (UniProt Q15366)
inactive: [1] -0.051 | [2] 0.016 | [3] 0.055 | [4] -0.029 | [5] 0.005

PDCD2L (UniProt Q9BRP1)
inactive: [1] -0.031 | [2] 0.055 | [3] 0.109 | [4] 0.021 | [5] 0.091

POLR2D (UniProt O15514)
inactive: [1] 0.003 | [2] 0.134 | [3] -0.006 | [4] 0.17 | [5] 0.045

PTPA (UniProt A6PVN8)
inactive: [1] 0.011 | [2] 0.011 | [3] 0.001 | [4] -0.015 | [5] 0.148

POMK (UniProt Q9H5K3)
UniProt Q9H5K3, sequence (Q9H5K3 whole entry, looked up): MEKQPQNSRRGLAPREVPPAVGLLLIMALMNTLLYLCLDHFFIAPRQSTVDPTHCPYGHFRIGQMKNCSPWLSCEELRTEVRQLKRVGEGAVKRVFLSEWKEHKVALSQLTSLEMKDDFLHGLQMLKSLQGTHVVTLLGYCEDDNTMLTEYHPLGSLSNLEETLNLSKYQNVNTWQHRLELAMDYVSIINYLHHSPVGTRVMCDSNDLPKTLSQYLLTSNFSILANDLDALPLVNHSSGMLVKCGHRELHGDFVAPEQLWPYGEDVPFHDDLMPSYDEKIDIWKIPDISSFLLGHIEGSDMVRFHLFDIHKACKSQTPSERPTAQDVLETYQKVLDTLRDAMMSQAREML
inactive: [1] 0.04 | [2] 0.027 | [3] -0.041 | [4] -0.067 | [5] -0.022

PTPN12 (UniProt Q05209)
UniProt Q05209, sequence (Q05209 whole entry, looked up): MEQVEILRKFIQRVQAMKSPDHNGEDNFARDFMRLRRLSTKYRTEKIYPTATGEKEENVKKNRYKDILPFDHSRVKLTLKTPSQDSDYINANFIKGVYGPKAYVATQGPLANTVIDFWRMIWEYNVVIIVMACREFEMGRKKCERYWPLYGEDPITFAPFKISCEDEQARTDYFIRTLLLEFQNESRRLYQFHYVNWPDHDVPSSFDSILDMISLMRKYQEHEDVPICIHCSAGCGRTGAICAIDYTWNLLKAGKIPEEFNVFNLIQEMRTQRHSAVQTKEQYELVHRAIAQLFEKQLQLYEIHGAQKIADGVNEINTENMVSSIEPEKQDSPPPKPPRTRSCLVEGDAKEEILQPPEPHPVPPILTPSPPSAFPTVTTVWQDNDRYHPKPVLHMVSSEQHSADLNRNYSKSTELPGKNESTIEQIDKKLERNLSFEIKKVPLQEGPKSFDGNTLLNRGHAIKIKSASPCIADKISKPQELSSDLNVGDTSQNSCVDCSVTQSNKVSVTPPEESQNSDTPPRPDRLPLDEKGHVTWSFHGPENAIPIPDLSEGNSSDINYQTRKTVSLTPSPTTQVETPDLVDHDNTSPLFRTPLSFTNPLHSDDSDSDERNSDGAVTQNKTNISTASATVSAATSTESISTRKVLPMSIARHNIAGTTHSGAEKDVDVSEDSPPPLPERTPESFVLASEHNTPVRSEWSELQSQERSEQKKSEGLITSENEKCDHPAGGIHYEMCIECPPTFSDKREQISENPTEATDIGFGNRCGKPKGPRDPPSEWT
inactive: [1] 0.035 | [2] 0.034 | [3] 0.091 | [4] 0.024 | [5] 0.015

PCTP (UniProt Q9UKL6)
inactive: [1] -0.033 | [2] -0.101 | [3] 0.028 | [4] -0.023 | [5] 0.018
